Measured values as given in PubChem BioAssay AID1159580 (chemical genetic matrix, 2015).
The whole screen tested about 5,500 compounds, of which about 2,000 (36%) were called active. Inconclusive results (about 18%) are left out. Cut-off read from the data, not from the text of the source: active = normalized growth mostly below about 0.91 (no sharp cut-off); inconclusive = no clear call, values can overlap the other calls; inactive = mostly above about 0.92. The list shows a part of the results.

Experiment: chemical genetic growth profiling, strain panel (AID 1159580);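 note: tested at 20 µM; growth read once vehicle control cultures reached saturation at 30 °C; 1 = growth at the plate median or of vehicle wells; lower values mean less growth of the strain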
Settings: growth OD
[1] = S. cerevisiae deletion strains, locus YAL013W, strain DEP1, hits give low values
[2] = S. cerevisiae deletion strains, locus YDR150W, strain NUM1, hits give low values
[3] = S. cerevisiae deletion strains, locus YGR078C, strain PAC10, hits give low values
[4] = S. cerevisiae deletion strains, locus YJR075W, strain HOC1, hits give low values
[5] = S. cerevisiae deletion strains, locus YMR263W, strain SAP30, hits give low values
[6] = S. cerevisiae deletion strains, locus YMR307W, strain GAS1, hits give low values
[7] = S. cerevisiae deletion strains, locus YNL153C, strain GIM3, hits give low values
[8] = S. cerevisiae deletion strains, locus YNL322C, strain KRE1, hits give low values
[9] = S. cerevisiae deletion strains, locus YPL055C, strain LGE1, hits give low values
[10] = S. cerevisiae deletion strains, locus YPL241C, strain CIN2, hits give low values
[11] = S. cerevisiae deletion strains, locus YAL040C, strain CLN3, hits give low values
[12] = S. cerevisiae deletion strains, locus YCL061C, strain MRC1 (second series), hits give low values
[13] = S. cerevisiae deletion strains, locus YDR363W, strain ESC2, hits give low values
[14] = S. cerevisiae deletion strains, locus YER002W, strain NOP16, hits give low values
[15] = S. cerevisiae deletion strains, locus YNL128W, strain TEP1, hits give low values
[16] = S. cerevisiae deletion strains, locus YNL175C, strain NOP13, hits give low values
[17] = S. cerevisiae deletion strains, locus YNL197C, strain WHI3, hits give low values
[18] = S. cerevisiae deletion strains, locus YNL224C, strain SQS1, hits give low values
[19] = S. cerevisiae deletion strains, locus YOR083W, strain WHI5 (second series), hits give low values

Measured: normalized growth

CC12CCC3C(CC[C@H]4CC5(CCC34C)OCCO5)C1CCC2O (some centres undefined)
active: S. cerevisiae deletion strains, locus YCL061C, strain MRC1, hits give low values 0.87 | S. cerevisiae deletion strains, locus YJL187C, strain SWE1, hits give low values 0.92 | S. cerevisiae deletion strains, locus YJR043C, strain POL32, hits give low values 0.877 | S. cerevisiae deletion strains, locus YLR039C, strain RIC1, hits give low values 0.74 | S. cerevisiae deletion strains, locus YLR262C, strain YPT6, hits give low values 0.625 | [7] 0.905 | [8] 1.08 [resistant]
inactive: [1] 0.988 | S. cerevisiae deletion strains, locus YBR229C, strain ROT2, hits give low values 1.01 | S. cerevisiae deletion strains, locus YDL101C, strain DUN1, hits give low values 0.976 | [2] 0.912 | S. cerevisiae deletion strains, locus YEL061C, strain CIN8, hits give low values 0.999 | [3] 0.968 | S. cerevisiae deletion strains, locus YHR030C, strain SLT2, hits give low values 0.969 | S. cerevisiae deletion strains, locus YHR087W, strain rtc3, hits give low values 1.02 | [4] 1 | S. cerevisiae deletion strains, locus YKL190W, strain CNB1, hits give low values 1.03 | S. cerevisiae deletion strains, locus YLR058C, strain SHM2 (second series), hits give low values 1.04 | S. cerevisiae deletion strains, locus YLR085C, strain ARP6, hits give low values 1.03 | S. cerevisiae deletion strains, locus YML094W, strain GIM5, hits give low values 0.98 | S. cerevisiae deletion strains, locus YMR219W, strain ESC1, hits give low values 1 | [5] 0.992 | [6] 1.05 | S. cerevisiae deletion strains, locus YNL298W, strain CLA4 (second series), hits give low values 0.945 | S. cerevisiae deletion strains, locus YNR030W, strain Alg12, hits give low values 0.963 | [9] 0.98 | [10] 0.962 | S. cerevisiae deletion strains, locus YPR135W, strain CTF4, hits give low values 0.832 | S. cerevisiae strains, strain wild type, hits give low values 1.02

C[C@]12CCC3C(CC[C@H]4C[C@H](O)CC[C@]34C)C1CC[C@@H]2C(=O)CO (some centres undefined)
inactive: [1] 1.02 | [11] 1.08 | [12] 1.01 | [2] 1.03 | [13] 1.02 | [14] 1.02 | [4] 1.06 | [6] 0.939 | [15] 1.02 | [16] 1.04 | [17] 1.02 | [18] 0.995 | [19] 1.01 | [9] 1.03 | [10] 1.03

CC(=O)[C@H]1CCC2C3CC[C@H]4C[C@H](O)CC[C@]4(C)C3CC[C@@]21C (some centres undefined)
inactive: [1] 1.01 | [11] 0.979 | [12] 1 | [13] 1.04 | [14] 1 | [3] 1.01 | [6] 0.935 | [15] 1.01 | [7] 0.944 | [16] 0.993 | [17] 1.01 | [18] 1 | [19] 1 | [9] 0.98

C[C@]12CC[C@H]3[C@@H](CCC4C[C@H](O)CC[C@@]43C)[C@@H]1CC[C@@H]2O (some centres undefined)
inactive: [1] 0.946 | [11] 1.02 | [12] 1 | [13] 0.987 | [14] 1 | [4] 1.06 | [5] 1.03 | [6] 0.977 | [15] 1.03 | [16] 1.02 | [17] 0.964 | [18] 1.01 | [8] 1.02 | [19] 0.966 | [9] 1.03 | [10] 1.03
